Experimental data as given in article PMC11062922 (Nature Chemical Biology, 2023).
Read-outs that look alike come from different tables or passages of the source.

Tests used:
RPS6KA4 = details: read-out: apparent Kd, n = 1
TNIK = details: read-out: apparent Kd, n = 1
[1] = compound concentrations:100 nM and 1000 nM (sheet 'Lestaurtinib' of Supplementary Table 1),run:Lestaurtinib_02624_R1,Plate:MR020
[2] = compound concentrations:100 nM and 1000 nM (sheet 'Lestaurtinib' of Supplementary Table 1),run:Lestaurtinib_02624_R2,Plate:MR020
[3] = compound concentrations:100 nM and 1000 nM (sheet 'Lestaurtinib' of Supplementary Table 1),run:Lestaurtinib_02724_R3,Plate:MR021
[4] = compound concentrations:100 nM and 1000 nM (sheet 'Lestaurtinib' of Supplementary Table 1),run:Lestaurtinib_02741_R1,Plate:MR023
[5] = compound concentrations:100 nM and 1000 nM (sheet 'Lestaurtinib' of Supplementary Table 1),run:Lestaurtinib_02741_R2,Plate:MR023
[6] = compound concentrations:100 nM and 1000 nM (sheet 'Lestaurtinib' of Supplementary Table 1),run:Lestaurtinib_02741_R3,Plate:MR023
[7] = compound concentrations:100 nM and 1000 nM (sheet 'Lestaurtinib' of Supplementary Table 1),run:Lestaurtinib_02752_R1,Plate:MR025
[8] = compound concentrations:100 nM and 1000 nM (sheet 'Lestaurtinib' of Supplementary Table 1),run:Lestaurtinib_02765_R2,Plate:MR026
[9] = compound concentrations:100 nM and 1000 nM (sheet 'Lestaurtinib' of Supplementary Table 1),run:Lestaurtinib_02766_R2,Plate:MR027
[10] = compound concentrations:100 nM and 1000 nM (sheet 'Lestaurtinib' of Supplementary Table 1),run:Lestaurtinib_02766_R3,Plate:MR027
[11] = compound concentrations:100 nM and 1000 nM (sheet 'Lestaurtinib' of Supplementary Table 1),run:Lestaurtinib_02768_R1,Plate:MR028
[12] = compound concentrations:100 nM and 1000 nM (sheet 'Lestaurtinib' of Supplementary Table 1),run:Lestaurtinib_02768_R3,Plate:MR028

Lestaurtinib
potency estimated from few doses (RPS6KA4; compound concentrations:100 nM and 1000 nM (sheet 'Lestaurtinib' of Supplementary Table 1),run:Lestaurtinib_02606_R2,Plate:MR019): 1310 nM | potency estimated from few doses (RPS6KA4; compound concentrations:100 nM and 1000 nM (sheet 'Lestaurtinib' of Supplementary Table 1),run:Lestaurtinib_02606_R3,Plate:MR019): 1340 nM | potency estimated from few doses (RPS6KA4; [1]): 1570 nM | potency estimated from few doses (RPS6KA4; [2]): 952 nM | potency estimated from few doses (RPS6KA4; compound concentrations:100 nM and 1000 nM (sheet 'Lestaurtinib' of Supplementary Table 1),run:Lestaurtinib_02724_R1,Plate:MR021): 1570 nM | potency estimated from few doses (RPS6KA4; compound concentrations:100 nM and 1000 nM (sheet 'Lestaurtinib' of Supplementary Table 1),run:Lestaurtinib_02724_R2,Plate:MR021): 1150 nM | potency estimated from few doses (RPS6KA4; [3]): 731 nM | potency estimated from few doses (RPS6KA4; [4]): 865 nM | potency estimated from few doses (RPS6KA4; [5]): 999 nM | potency estimated from few doses (RPS6KA4; [6]): 1130 nM | potency estimated from few doses (RPS6KA4; compound concentrations:100 nM and 1000 nM (sheet 'Lestaurtinib' of Supplementary Table 1),run:Lestaurtinib_02748_R1,Plate:MR024): 769 nM | potency estimated from few doses (RPS6KA4; compound concentrations:100 nM and 1000 nM (sheet 'Lestaurtinib' of Supplementary Table 1),run:Lestaurtinib_02748_R3,Plate:MR024): 638 nM | potency estimated from few doses (RPS6KA4; [7]): 1210 nM | potency estimated from few doses (RPS6KA4; compound concentrations:100 nM and 1000 nM (sheet 'Lestaurtinib' of Supplementary Table 1),run:Lestaurtinib_02765_R1,Plate:MR026): 1510 nM | potency estimated from few doses (RPS6KA4; [8]): 1150 nM | potency estimated from few doses (RPS6KA4; compound concentrations:100 nM and 1000 nM (sheet 'Lestaurtinib' of Supplementary Table 1),run:Lestaurtinib_02766_R1,Plate:MR027): 911 nM | potency estimated from few doses (RPS6KA4; [9]): 974 nM | potency estimated from few doses (RPS6KA4; [10]): 783 nM | potency estimated from few doses (RPS6KA4; [11]): 814 nM | potency estimated from few doses (RPS6KA4; compound concentrations:100 nM and 1000 nM (sheet 'Lestaurtinib' of Supplementary Table 1),run:Lestaurtinib_02768_R2,Plate:MR028): 841 nM | potency estimated from few doses (RPS6KA4; [12]): 954 nM | potency estimated from few doses (RPS6KA4; compound concentrations:100 nM and 1000 nM (sheet 'Lestaurtinib' of Supplementary Table 1),run:Lestaurtinib_02795_R2,Plate:MR022): 1420 nM | potency estimated from few doses (RPS6KA4; compound concentrations:100 nM and 1000 nM (sheet 'Lestaurtinib' of Supplementary Table 1),run:Lestaurtinib_02802_R2,Plate:MR029): 865 nM | potency estimated from few doses (RPS6KA4; compound concentrations:100 nM and 1000 nM (sheet 'Lestaurtinib' of Supplementary Table 1),run:Lestaurtinib_02802_R3,Plate:MR029): 770 nM | potency estimated from few doses (RPS6KA4; compound concentrations:100 nM and 1000 nM (sheet 'Lestaurtinib' of Supplementary Table 1),run:Lestaurtinib_02896_R1,Plate:MR030): 748 nM | potency estimated from few doses (RPS6KA4; compound concentrations:100 nM and 1000 nM (sheet 'Lestaurtinib' of Supplementary Table 1),run:Lestaurtinib_02896_R2,Plate:MR030): 1150 nM | potency estimated from few doses (RPS6KA4; compound concentrations:100 nM and 1000 nM (sheet 'Lestaurtinib' of Supplementary Table 1),run:Lestaurtinib_03172_R1,Plate:MR031): 1350 nM | potency estimated from few doses (RPS6KA4; compound concentrations:100 nM and 1000 nM (sheet 'Lestaurtinib' of Supplementary Table 1),run:Lestaurtinib_03172_R2,Plate:MR031): 771 nM | potency estimated from few doses (RPS6KA4; compound concentrations:100 nM and 1000 nM (sheet 'Lestaurtinib' of Supplementary Table 1),run:Lestaurtinib_03252_R2,Plate:MR032): 1300 nM | potency estimated from few doses (RPS6KA4; compound concentrations:100 nM and 1000 nM (sheet 'Lestaurtinib' of Supplementary Table 1),run:Lestaurtinib_03260_R3,Plate:MR033): 1400 nM | potency estimated from few doses (TNIK; compound concentrations:100 nM and 1000 nM (sheet 'Lestaurtinib' of Supplementary Table 1),run:Lestaurtinib_02339_R2,Plate:MR001): 798 nM | potency estimated from few doses (TNIK; compound concentrations:100 nM and 1000 nM (sheet 'Lestaurtinib' of Supplementary Table 1),run:Lestaurtinib_02364_R2,Plate:MR002): 206 nM | potency estimated from few doses (TNIK; compound concentrations:100 nM and 1000 nM (sheet 'Lestaurtinib' of Supplementary Table 1),run:Lestaurtinib_02367_R1,Plate:MR003): 1130 nM | potency estimated from few doses (TNIK; compound concentrations:100 nM and 1000 nM (sheet 'Lestaurtinib' of Supplementary Table 1),run:Lestaurtinib_02367_R2,Plate:MR003): 460 nM | potency estimated from few doses (TNIK; compound concentrations:100 nM and 1000 nM (sheet 'Lestaurtinib' of Supplementary Table 1),run:Lestaurtinib_02367_R3,Plate:MR003): 1930 nM | potency estimated from few doses (TNIK; compound concentrations:100 nM and 1000 nM (sheet 'Lestaurtinib' of Supplementary Table 1),run:Lestaurtinib_02407_R1,Plate:MR005): 160 nM | potency estimated from few doses (TNIK; compound concentrations:100 nM and 1000 nM (sheet 'Lestaurtinib' of Supplementary Table 1),run:Lestaurtinib_02407_R2,Plate:MR005): 772 nM | potency estimated from few doses (TNIK; compound concentrations:100 nM and 1000 nM (sheet 'Lestaurtinib' of Supplementary Table 1),run:Lestaurtinib_02407_R3,Plate:MR005): 136 nM | potency estimated from few doses (TNIK; compound concentrations:100 nM and 1000 nM (sheet 'Lestaurtinib' of Supplementary Table 1),run:Lestaurtinib_02422_R1,Plate:MR006): 1750 nM | potency estimated from few doses (TNIK; compound concentrations:100 nM and 1000 nM (sheet 'Lestaurtinib' of Supplementary Table 1),run:Lestaurtinib_02437_R1,Plate:MR007): 1310 nM | potency estimated from few doses (TNIK; compound concentrations:100 nM and 1000 nM (sheet 'Lestaurtinib' of Supplementary Table 1),run:Lestaurtinib_02443_R2,Plate:MR009): 687 nM | potency estimated from few doses (TNIK; compound concentrations:100 nM and 1000 nM (sheet 'Lestaurtinib' of Supplementary Table 1),run:Lestaurtinib_02473_R1,Plate:MR010): 165 nM | potency estimated from few doses (TNIK; compound concentrations:100 nM and 1000 nM (sheet 'Lestaurtinib' of Supplementary Table 1),run:Lestaurtinib_02482_R1,Plate:MR011): 994 nM | potency estimated from few doses (TNIK; compound concentrations:100 nM and 1000 nM (sheet 'Lestaurtinib' of Supplementary Table 1),run:Lestaurtinib_02487_R2,Plate:MR012): 159 nM | potency estimated from few doses (TNIK; compound concentrations:100 nM and 1000 nM (sheet 'Lestaurtinib' of Supplementary Table 1),run:Lestaurtinib_02487_R3,Plate:MR012): 481 nM | potency estimated from few doses (TNIK; compound concentrations:100 nM and 1000 nM (sheet 'Lestaurtinib' of Supplementary Table 1),run:Lestaurtinib_02496_R2,Plate:MR013): 764 nM | potency estimated from few doses (TNIK; compound concentrations:100 nM and 1000 nM (sheet 'Lestaurtinib' of Supplementary Table 1),run:Lestaurtinib_02496_R3,Plate:MR013): 887 nM | potency estimated from few doses (TNIK; compound concentrations:100 nM and 1000 nM (sheet 'Lestaurtinib' of Supplementary Table 1),run:Lestaurtinib_02566_R1,Plate:MR014): 845 nM | potency estimated from few doses (TNIK; compound concentrations:100 nM and 1000 nM (sheet 'Lestaurtinib' of Supplementary Table 1),run:Lestaurtinib_02566_R2,Plate:MR014): 581 nM | potency estimated from few doses (TNIK; compound concentrations:100 nM and 1000 nM (sheet 'Lestaurtinib' of Supplementary Table 1),run:Lestaurtinib_02572_R3,Plate:MR015): 52 nM | potency estimated from few doses (TNIK; compound concentrations:100 nM and 1000 nM (sheet 'Lestaurtinib' of Supplementary Table 1),run:Lestaurtinib_02577_R2,Plate:MR016): 582 nM | potency estimated from few doses (TNIK; compound concentrations:100 nM and 1000 nM (sheet 'Lestaurtinib' of Supplementary Table 1),run:Lestaurtinib_02577_R3,Plate:MR016): 885 nM | potency estimated from few doses (TNIK; compound concentrations:100 nM and 1000 nM (sheet 'Lestaurtinib' of Supplementary Table 1),run:Lestaurtinib_02584_R1,Plate:MR017): 680 nM | potency estimated from few doses (TNIK; compound concentrations:100 nM and 1000 nM (sheet 'Lestaurtinib' of Supplementary Table 1),run:Lestaurtinib_02584_R2,Plate:MR017): 717 nM | potency estimated from few doses (TNIK; compound concentrations:100 nM and 1000 nM (sheet 'Lestaurtinib' of Supplementary Table 1),run:Lestaurtinib_02584_R3,Plate:MR017): 641 nM | potency estimated from few doses (TNIK; compound concentrations:100 nM and 1000 nM (sheet 'Lestaurtinib' of Supplementary Table 1),run:Lestaurtinib_02601_R1,Plate:MR018): 756 nM | potency estimated from few doses (TNIK; compound concentrations:100 nM and 1000 nM (sheet 'Lestaurtinib' of Supplementary Table 1),run:Lestaurtinib_02601_R2,Plate:MR018): 146 nM | potency estimated from few doses (TNIK; [1]): 562 nM | potency estimated from few doses (TNIK; [2]): 154 nM | potency estimated from few doses (TNIK; [3]): 507 nM | potency estimated from few doses (TNIK; [4]): 208 nM | potency estimated from few doses (TNIK; [5]): 627 nM | potency estimated from few doses (TNIK; [6]): 536 nM | potency estimated from few doses (TNIK; [7]): 708 nM | potency estimated from few doses (TNIK; compound concentrations:100 nM and 1000 nM (sheet 'Lestaurtinib' of Supplementary Table 1),run:Lestaurtinib_02752_R2,Plate:MR025): 671 nM | potency estimated from few doses (TNIK; [8]): 797 nM | potency estimated from few doses (TNIK; compound concentrations:100 nM and 1000 nM (sheet 'Lestaurtinib' of Supplementary Table 1),run:Lestaurtinib_02765_R3,Plate:MR026): 836 nM | potency estimated from few doses (TNIK; [9]): 806 nM | potency estimated from few doses (TNIK; [10]): 130 nM | potency estimated from few doses (TNIK; [11]): 142 nM | potency estimated from few doses (TNIK; [12]): 785 nM | potency estimated from few doses (TNIK; compound concentrations:100 nM and 1000 nM (sheet 'Lestaurtinib' of Supplementary Table 1),run:Lestaurtinib_02795_R1,Plate:MR022): 573 nM
